Measurements taken from ChEMBL document CHEMBL1961873, “Compounds: GSK PKIS; Assays: Nanosyn kinase panel” (2012).

Legend:
[1] = target: T1, Serine/threonine-protein kinase D2 (Homo sapiens) (UniProt Q9BZL6); settings: at 1 µM;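 also: mean value of PRKD2 inhibition, from the GSK PKIS screening panel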
T1 sequence (whole entry): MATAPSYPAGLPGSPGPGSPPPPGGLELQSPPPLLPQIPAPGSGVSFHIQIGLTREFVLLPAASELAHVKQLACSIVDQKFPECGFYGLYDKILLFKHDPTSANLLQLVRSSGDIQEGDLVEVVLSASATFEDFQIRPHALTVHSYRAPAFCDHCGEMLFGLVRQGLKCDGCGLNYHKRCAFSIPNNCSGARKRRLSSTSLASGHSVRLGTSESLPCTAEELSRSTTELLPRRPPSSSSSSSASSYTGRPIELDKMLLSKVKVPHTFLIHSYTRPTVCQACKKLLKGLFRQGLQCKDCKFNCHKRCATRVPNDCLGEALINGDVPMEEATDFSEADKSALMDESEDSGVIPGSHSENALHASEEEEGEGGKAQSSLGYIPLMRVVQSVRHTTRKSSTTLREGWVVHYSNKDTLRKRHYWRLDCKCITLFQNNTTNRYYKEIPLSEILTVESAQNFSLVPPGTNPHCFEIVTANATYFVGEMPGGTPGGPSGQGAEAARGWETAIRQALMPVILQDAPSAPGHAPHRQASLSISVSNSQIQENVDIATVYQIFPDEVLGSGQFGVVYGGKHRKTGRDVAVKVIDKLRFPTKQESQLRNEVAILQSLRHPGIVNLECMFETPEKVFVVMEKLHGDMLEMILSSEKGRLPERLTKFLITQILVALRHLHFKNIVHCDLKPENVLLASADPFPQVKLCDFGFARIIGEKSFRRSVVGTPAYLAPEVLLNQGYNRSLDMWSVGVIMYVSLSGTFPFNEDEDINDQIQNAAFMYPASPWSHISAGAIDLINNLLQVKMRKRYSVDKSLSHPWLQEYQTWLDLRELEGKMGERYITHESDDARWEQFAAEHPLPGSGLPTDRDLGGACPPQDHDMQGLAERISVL

[2] = target: T2, Serine/threonine-protein kinase D3 (Homo sapiens) (UniProt O94806); settings: at 0.1 µM
T2 sequence (whole entry): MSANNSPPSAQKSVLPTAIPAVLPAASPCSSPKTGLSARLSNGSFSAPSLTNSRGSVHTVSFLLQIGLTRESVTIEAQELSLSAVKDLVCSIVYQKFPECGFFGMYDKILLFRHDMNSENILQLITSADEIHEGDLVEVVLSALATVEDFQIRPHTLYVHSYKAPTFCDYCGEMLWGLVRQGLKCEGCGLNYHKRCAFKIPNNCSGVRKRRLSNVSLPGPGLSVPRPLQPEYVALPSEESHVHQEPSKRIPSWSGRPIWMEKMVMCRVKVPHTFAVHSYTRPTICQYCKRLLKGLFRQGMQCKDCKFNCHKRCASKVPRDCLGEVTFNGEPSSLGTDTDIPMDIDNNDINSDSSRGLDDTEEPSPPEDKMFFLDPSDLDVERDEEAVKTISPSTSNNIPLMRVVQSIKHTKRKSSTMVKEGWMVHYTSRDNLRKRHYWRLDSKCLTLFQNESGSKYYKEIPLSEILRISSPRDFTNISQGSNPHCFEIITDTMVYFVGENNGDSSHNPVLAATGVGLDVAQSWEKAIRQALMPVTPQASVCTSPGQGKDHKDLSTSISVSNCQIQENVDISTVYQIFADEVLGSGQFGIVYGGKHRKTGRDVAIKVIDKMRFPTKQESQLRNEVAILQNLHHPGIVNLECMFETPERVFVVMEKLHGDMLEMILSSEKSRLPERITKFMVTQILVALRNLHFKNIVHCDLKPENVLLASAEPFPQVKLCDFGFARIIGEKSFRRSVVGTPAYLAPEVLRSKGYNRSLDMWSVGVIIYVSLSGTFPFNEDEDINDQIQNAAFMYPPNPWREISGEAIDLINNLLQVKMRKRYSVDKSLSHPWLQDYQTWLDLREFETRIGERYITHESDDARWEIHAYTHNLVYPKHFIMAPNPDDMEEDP

[3] = target: T2, Serine/threonine-protein kinase D3 (Homo sapiens); settings: at 1 µM
[4] = target: T3, cGMP-dependent protein kinase 1 (Homo sapiens) (UniProt Q13976); settings: at 0.1 µM
T3 sequence (whole entry): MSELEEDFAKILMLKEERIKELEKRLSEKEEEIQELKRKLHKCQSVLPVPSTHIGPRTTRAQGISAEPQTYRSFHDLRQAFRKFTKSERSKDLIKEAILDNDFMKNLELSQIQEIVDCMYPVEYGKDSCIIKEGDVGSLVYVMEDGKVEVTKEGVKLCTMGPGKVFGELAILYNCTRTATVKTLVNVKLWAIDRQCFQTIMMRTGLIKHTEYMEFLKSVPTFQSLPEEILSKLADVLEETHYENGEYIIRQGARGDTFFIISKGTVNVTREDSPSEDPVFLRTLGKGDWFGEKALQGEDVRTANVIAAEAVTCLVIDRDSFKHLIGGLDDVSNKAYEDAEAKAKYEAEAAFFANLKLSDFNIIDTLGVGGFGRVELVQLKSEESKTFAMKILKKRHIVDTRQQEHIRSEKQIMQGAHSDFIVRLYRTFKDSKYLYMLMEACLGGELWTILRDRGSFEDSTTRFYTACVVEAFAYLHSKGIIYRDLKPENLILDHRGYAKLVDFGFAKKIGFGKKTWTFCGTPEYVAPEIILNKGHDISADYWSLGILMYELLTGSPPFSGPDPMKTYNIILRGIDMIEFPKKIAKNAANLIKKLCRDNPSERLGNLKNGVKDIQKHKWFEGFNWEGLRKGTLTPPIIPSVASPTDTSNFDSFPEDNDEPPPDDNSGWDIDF

[5] = target: T3, cGMP-dependent protein kinase 1 (Homo sapiens); settings: at 1 µM
[6] = target: T4, cGMP-dependent protein kinase 2 (Homo sapiens) (UniProt Q13237); settings: at 0.1 µM
T4 sequence (whole entry): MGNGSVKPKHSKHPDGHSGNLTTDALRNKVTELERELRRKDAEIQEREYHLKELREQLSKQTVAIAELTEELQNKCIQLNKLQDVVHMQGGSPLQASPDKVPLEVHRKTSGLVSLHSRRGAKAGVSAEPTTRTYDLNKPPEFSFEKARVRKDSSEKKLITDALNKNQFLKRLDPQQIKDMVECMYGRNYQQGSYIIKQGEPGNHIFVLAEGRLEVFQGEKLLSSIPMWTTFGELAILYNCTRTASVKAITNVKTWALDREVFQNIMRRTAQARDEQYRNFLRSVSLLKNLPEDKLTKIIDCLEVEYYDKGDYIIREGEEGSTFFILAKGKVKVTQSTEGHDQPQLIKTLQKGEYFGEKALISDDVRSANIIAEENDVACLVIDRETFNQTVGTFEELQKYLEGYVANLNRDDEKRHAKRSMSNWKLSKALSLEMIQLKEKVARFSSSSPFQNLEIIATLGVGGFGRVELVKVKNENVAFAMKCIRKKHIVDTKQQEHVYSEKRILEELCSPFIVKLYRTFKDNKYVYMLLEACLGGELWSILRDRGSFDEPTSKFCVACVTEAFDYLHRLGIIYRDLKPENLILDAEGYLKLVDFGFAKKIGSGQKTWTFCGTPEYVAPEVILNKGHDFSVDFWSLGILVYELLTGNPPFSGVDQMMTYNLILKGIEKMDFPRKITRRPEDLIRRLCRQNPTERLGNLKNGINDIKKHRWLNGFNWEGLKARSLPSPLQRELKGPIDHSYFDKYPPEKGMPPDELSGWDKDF

[7] = target: T4, cGMP-dependent protein kinase 2 (Homo sapiens); settings: at 1 µM
[8] = target: T5, cAMP-dependent protein kinase catalytic subunit PRKX (Homo sapiens) (UniProt P51817); settings: at 0.1 µM
T5 sequence (whole entry): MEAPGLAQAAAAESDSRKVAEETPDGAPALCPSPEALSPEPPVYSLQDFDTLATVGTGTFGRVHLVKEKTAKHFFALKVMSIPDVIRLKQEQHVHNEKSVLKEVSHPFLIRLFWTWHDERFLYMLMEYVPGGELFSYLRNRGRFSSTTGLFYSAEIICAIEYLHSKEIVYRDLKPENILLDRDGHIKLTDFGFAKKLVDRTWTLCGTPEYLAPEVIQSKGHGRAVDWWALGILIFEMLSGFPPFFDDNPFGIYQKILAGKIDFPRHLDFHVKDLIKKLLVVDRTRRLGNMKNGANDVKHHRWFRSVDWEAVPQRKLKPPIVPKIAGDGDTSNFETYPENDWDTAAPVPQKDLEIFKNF

[9] = target: T5, cAMP-dependent protein kinase catalytic subunit PRKX (Homo sapiens); settings: at 1 µM
[10] = target: Rho-associated protein kinase 1 (Homo sapiens) (UniProt Q13464); settings: at 0.1 µM;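 also: values are mean percent inhibition of ROCK1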
Sequence of Rho-associated protein kinase 1 (Homo sapiens) (Q13464 2-1354 limits assumed): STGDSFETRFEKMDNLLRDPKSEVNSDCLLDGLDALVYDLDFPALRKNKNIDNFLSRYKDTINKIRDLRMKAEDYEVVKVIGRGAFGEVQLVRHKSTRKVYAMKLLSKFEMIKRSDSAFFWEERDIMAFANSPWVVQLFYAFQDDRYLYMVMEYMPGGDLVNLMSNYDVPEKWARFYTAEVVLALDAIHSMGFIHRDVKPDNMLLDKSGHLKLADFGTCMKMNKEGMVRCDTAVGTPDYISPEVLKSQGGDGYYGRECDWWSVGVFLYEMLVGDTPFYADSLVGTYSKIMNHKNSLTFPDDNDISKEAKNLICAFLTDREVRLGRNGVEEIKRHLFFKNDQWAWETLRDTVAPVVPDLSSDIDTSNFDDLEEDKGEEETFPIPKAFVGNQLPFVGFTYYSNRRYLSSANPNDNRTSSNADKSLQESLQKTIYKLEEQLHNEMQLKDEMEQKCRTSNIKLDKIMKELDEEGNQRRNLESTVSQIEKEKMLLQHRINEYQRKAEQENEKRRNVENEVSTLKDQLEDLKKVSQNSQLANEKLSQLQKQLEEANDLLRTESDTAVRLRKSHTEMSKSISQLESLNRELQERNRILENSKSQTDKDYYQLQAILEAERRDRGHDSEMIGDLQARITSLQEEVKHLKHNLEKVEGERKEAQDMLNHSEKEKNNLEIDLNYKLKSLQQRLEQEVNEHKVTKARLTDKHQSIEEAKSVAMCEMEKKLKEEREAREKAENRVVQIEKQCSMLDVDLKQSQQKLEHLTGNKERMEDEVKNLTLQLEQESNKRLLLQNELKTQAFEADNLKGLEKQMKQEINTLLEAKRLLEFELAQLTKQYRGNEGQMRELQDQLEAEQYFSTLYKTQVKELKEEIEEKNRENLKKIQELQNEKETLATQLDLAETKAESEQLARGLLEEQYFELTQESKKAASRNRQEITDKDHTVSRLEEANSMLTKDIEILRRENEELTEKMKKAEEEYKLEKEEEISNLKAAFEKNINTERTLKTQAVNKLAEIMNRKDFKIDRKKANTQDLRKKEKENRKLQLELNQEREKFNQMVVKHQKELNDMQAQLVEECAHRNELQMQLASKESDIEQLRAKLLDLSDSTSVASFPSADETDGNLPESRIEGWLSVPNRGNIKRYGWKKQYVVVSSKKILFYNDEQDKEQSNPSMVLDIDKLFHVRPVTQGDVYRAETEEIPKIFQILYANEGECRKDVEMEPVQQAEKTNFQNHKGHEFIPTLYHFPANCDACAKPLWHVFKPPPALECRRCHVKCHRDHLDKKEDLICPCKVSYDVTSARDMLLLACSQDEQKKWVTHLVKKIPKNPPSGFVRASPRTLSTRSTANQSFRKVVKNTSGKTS

Structure (SMILES)	inhibition [1] [%]	inhibition [2] [%]	inhibition [3] [%]	inhibition [4] [%]	inhibition [5] [%]	inhibition [6] [%]	inhibition [7] [%]	inhibition [8] [%]	inhibition [9] [%]	inhibition [10] [%]
Cc1ccc(C(=O)NC2CCCCC2)cc1-c1ccc(C(=O)NCC2CC2)cc1	2.9	2.25	2.53	4.55	4.23	2.62	2.94	2.1	0.91	1.64
CC(=O)Nc1cccc(C#Cc2cncnc2Nc2ccc(OCc3cccc(F)c3)c(Cl)c2)n1	-0.67	-1.15	-1.81	2.8	3.25	3.49	6.99	1.81	5.08	1.28
CCn1c(-c2nonc2N)nc2cncc(C(=O)N3CCNCC3)c21	4.19	5.65	4.94	5.91	9.25	6.28	7.34	3.9	3.75	–
CC1=C(C(=O)Nc2ccc3[nH]ncc3c2)C(c2ccc3ccccc3c2)CC(=O)N1 (stereo unspecified)	6.67	3.48	8.7	12.8	53.3	12.6	53.3	33.7	75.3	–
CS(=O)(=O)Nc1ccc(N/C=C2\C(=O)Nc3ccccc32)cc1	2.63	-1.78	-0.06	-1.67	-1.49	-0.94	3.29	-0.88	0.66	-0.53
CCn1c(-c2nonc2N)nc2cnc(Oc3cccc(NC(=O)c4ccc(OCCN5CCOCC5)cc4)c3)cc21	4.52	2.2	2.69	60.5	76.6	27.3	66.3	18.6	63.1	–
CCn1c(-c2nonc2N)nc2c(C#CC(C)(C)O)nc(CN3CCCC3)cc21	6.86	1.31	6.41	4.4	10.7	5.6	37.8	10.5	42	0.15
CCc1cccc(NC(=O)Nc2ccc(Oc3ccc4nc(NC(=O)OC)[nH]c4c3)cc2)c1	1.88	1.72	0.75	-0.2	3.08	0.88	0.86	0.91	3.18	12.1
Nc1ncnc2occ(-c3ccc(NC(=O)Nc4cccc(C(F)(F)F)c4)cc3)c12	4.09	5.37	5.91	3.04	1.94	2.46	3.85	1.94	3.42	4.04
CCn1c(-c2nonc2N)nc2cncc(C(=O)N3CC[C@H](N)C3)c21	8.24	3.97	7.57	57	82.5	72.7	83.7	31.8	73.4	–
O=C1Nc2ccc(C(=O)c3ccco3)cc2C1=Cc1cc(Cl)c(O)c(Cl)c1	5.54	3.68	6.98	1.67	4.46	1.29	5.93	1.34	2.91	1.44
c1cnn2ncc(-c3ccnc(Nc4ccc5c(c4)OCCO5)n3)c2c1	38.2	7.82	50.5	4.87	18.9	1.98	8.51	1.25	2.29	1.28
Nc1ncnc2occ(-c3ccc(NC(=O)Nc4cc(C(F)(F)F)cc(C(F)(F)F)c4)cc3)c12	1.29	1.47	1.15	1.23	1.54	0.73	1.97	-0.03	-3.64	6.3
Cc1cc(O)cc(C)c1/C=C/c1cncc(-c2nn[nH]n2)c1	4.1	2.66	4.77	2.15	4.8	2.47	3.8	1.59	1.75	1.38
CS(=O)(=O)CCNCc1ccc(-c2ccc3ncnc(Nc4ccc(OCc5cccc(F)c5)c(C(F)(F)F)c4)c3c2)o1	5.13	4.32	3.88	2.84	5.15	1.78	3.11	2.44	4.07	1.46
COc1cc2c(cc1Nc1nc(N3CCc4ccccc43)c3cc[nH]c3n1)N(C(=O)CN(C)C)CC2	3.6	1.51	4.37	2.84	2.75	2.18	2.75	0.6	-1.42	0.33
O=C1NC(=O)C(c2cccc(Cl)c2)=C1Nc1ccc(O)c(Cl)c1	3.16	0.75	1.47	0.66	2.21	1.23	5.33	-0.43	-1.53	0.21
